Our source for the growth inhibition values is PubChem BioAssay (NCI).

The structures appear in SMILES notation. This is part of a sample that, as a whole, favours compounds with a hit. Of some 79,000 tested, about 15% had one in any assay. Values without a mark were called inactive. Calls of active or inactive are those of the source. No stated cut-off is given here; in the data, active means growth inhibition above about 70%; inactive means the rest.

Assay [1] is described as follows: NCI Yeast Anticancer Drug Screen. Data for the rad50 strain (AID 155).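 Further: 0% = growth of vehicle-only cultures of the same strain.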 Conditions: S. cerevisiae rad50 strain growth inhibition, active compounds read high. An outline of the steps:
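Inhibition values express reduced yeast growth in compound-treated cultures relative to vehicle-treated controls.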

The nature of assay [2]: NCI Yeast Anticancer Drug Screen. Data for the mec2-1 strain (AID 157). Conditions: S. cerevisiae mec2-1 strain, active compounds read high. An outline of the steps:
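Cells of the genetically defined mec2-1 yeast strain are incubated with test compound. Inhibition of growth is calculated against vehicle-treated controls.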

Assay [3] is described as follows: NCI Yeast Anticancer Drug Screen. Data for the sgs1 mgt1 strain (AID 161).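 Further: 0% = growth of cultures given vehicle only.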 To be noted: S. cerevisiae sgs1 mgt1 strain, active compounds read high. The essentials: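 Genetically altered yeast, compound exposure, growth inhibition relative to vehicle.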
Assay [4] in a line: NCI Yeast Anticancer Drug Screen. Data for the cln2 rad14 strain (AID 165).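 Further: 0% = growth equal to vehicle treated cultures.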 To be noted: S. cerevisiae cln2 rad14 strain, active compounds read high. The essentials: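 The screen exposed genetically defined yeast (cln2 rad14) to test compounds and scored growth inhibition relative to vehicle-treated controls.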
Assay [5] can be described thus: NCI Yeast Anticancer Drug Screen. Data for the bub3 strain (AID 167). Conditions: S. cerevisiae bub3 mutant strain, active compounds read high. The essentials: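 Steps: expose the mutant yeast strain to compound; grow alongside vehicle-treated cultures; measure growth; express inhibition against the vehicle cultures.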
A short description of assay [6]: NCI Yeast Anticancer Drug Screen. Data for the mlh1 rad18 strain (AID 175). To be noted: S. cerevisiae mlh1 rad18 strain growth inhibition, active compounds read high. An outline of the steps:
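Compound-treated yeast growth, normalised to vehicle controls. Strain bears defined DNA repair mutations.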

Where [7] appears, read: at 5.0 µM (retest, dose inferred, filed as 0.5).
The mark [8] stands for this setting: at 50.0 µM (retest, dose inferred, filed as 5.0).

As to `Ic1ccc2c(c1)N(c1ccccc1)c1cc(N=c3ccc4nc5ccc(I)cc5n(-c5ccccc5)c-4c3)ccc1N2`, the growth inhibition was -3% in assay [1] (setting [7]); 15% in assay [1] (setting [8]); 81.5% (active) in assay [1] (at 50.0 µM); 12% in assay [2] (setting [7]); 4% in assay [2] (setting [8]); 93.6% (active) in assay [2] (at 50.0 µM). The growth inhibition in assay [3] (setting [7]) was -4%; in assay [3] (setting [8]), -13%; in assay [3] (at 50.0 µM), 76% (active); in assay [4] (setting [7]), 1%; in assay [4] (setting [8]), 29%; in assay [4] (at 50.0 µM), 91.8% (active). The growth inhibition in assay [5] (setting [7]) was -8%; in assay [5] (setting [8]), 11%; in assay [5] (at 50.0 µM) it was 97.3% (active); in assay [6] (setting [7]) it was -7%; in assay [6] (setting [8]), 18%; in assay [6] (at 50.0 µM), 93.9% (active).
As to `COC(=O)Nc1nc2ccc(CCC(=O)c3c(C)oc(C)c3-c3ccc(NC(C)=O)cc3)cc2[nH]1`, the growth inhibition in assay [1] (setting [7]) is 4%; in assay [1] (setting [8]), 79% (active); in assay [1] (at 50.0 µM), 58.1%; in assay [2] (setting [7]), 4%; in assay [2] (setting [8]), 55%; in assay [2] (at 50.0 µM) it was 37.3%. Further, the growth inhibition is 5% in assay [3] (setting [7]); 78% (active) in assay [3] (setting [8]); 75.8% (active) in assay [3] (at 50.0 µM); 6% in assay [4] (setting [7]); 67% in assay [4] (setting [8]); 27.4% in assay [4] (at 50.0 µM). Moreover, the growth inhibition in assay [5] (setting [7]) was 5%; in assay [5] (setting [8]) it was 70% (active); in assay [5] (at 50.0 µM) it was 26.1%; in assay [6] (setting [7]), -2%; in assay [6] (setting [8]) it was 69%; in assay [6] (at 50.0 µM), 60.7%.
As to `Cc1nn(C(=O)c2ccccc2O)c2c1C(c1ccc3ccccc3c1O)SC(N)=N2` (configuration not stated), the growth inhibition in assay [1] (setting [7]) is 8%; in assay [1] (setting [8]) it was 97% (active); in assay [1] (at 50.0 µM), 97.1% (active); in assay [2] (setting [7]) it was 0%; in assay [2] (setting [8]) it was 95% (active); in assay [2] (at 50.0 µM), 92.5% (active). The growth inhibition in assay [3] (setting [7]) is -4%; in assay [3] (setting [8]), 96% (active); in assay [3] (at 50.0 µM) it was 96.8% (active); in assay [4] (setting [7]), -9%; in assay [4] (setting [8]), 59%; in assay [4] (at 50.0 µM) it was 92.1% (active). Moreover, the growth inhibition is -13% in assay [5] (setting [7]); 97% (active) in assay [5] (setting [8]); 97.8% (active) in assay [5] (at 50.0 µM); 9% in assay [6] (setting [7]); 98% (active) in assay [6] (setting [8]); 97.7% (active) in assay [6] (at 50.0 µM).
As for `COc1ccc(/C=C\Cc2cc3c(cc2OCCO)OCO3)cc1`, the growth inhibition in assay [1] (setting [7]) is 3%; in assay [1] (setting [8]) it was 92% (active); in assay [1] (at 50.0 µM), 96.7% (active); in assay [2] (setting [7]), 7%; in assay [2] (setting [8]) it was 95% (active); in assay [2] (at 50.0 µM), 96.7% (active). Moreover, the growth inhibition is 7% in assay [3] (setting [7]); 97% (active) in assay [3] (setting [8]); 97.8% (active) in assay [3] (at 50.0 µM); 1% in assay [4] (setting [7]); 82% (active) in assay [4] (setting [8]); 69.6% in assay [4] (at 50.0 µM). For the same compound, the growth inhibition was -1% in assay [5] (setting [7]); 96% (active) in assay [5] (setting [8]); 85.6% (active) in assay [5] (at 50.0 µM); -2% in assay [6] (setting [7]); 97% (active) in assay [6] (setting [8]); 97.2% (active) in assay [6] (at 50.0 µM).
In the case of `CN=C(NC1CCCCC1)c1ccc(NC(=O)c2ccc(C(=O)Nc3ccc(C(=NC)NC4CCCCC4)cc3)cc2)cc1`, the growth inhibition in assay [1] (setting [7]) is 0%; in assay [1] (setting [8]), 81% (active); in assay [1] (at 50.0 µM), 69.5%; in assay [2] (setting [7]), 2%; in assay [2] (setting [8]) it was 59%; in assay [2] (at 50.0 µM) it was 24%. In addition, the growth inhibition is 6% in assay [3] (setting [7]); 96% (active) in assay [3] (setting [8]); 85.5% (active) in assay [3] (at 50.0 µM); 6% in assay [4] (setting [7]); 65% in assay [4] (setting [8]); 92% (active) in assay [4] (at 50.0 µM). Besides, the growth inhibition in assay [5] (setting [7]) was -1%; in assay [5] (setting [8]) it was 74% (active); in assay [5] (at 50.0 µM), 33.7%; in assay [6] (setting [7]), -1%; in assay [6] (setting [8]), 99% (active); in assay [6] (at 50.0 µM), 94.8% (active).
In the case of `Cc1ccc([S@](=O)c2occc2C=O)cc1`, the growth inhibition is 37% in assay [1] (setting [7]); 88% (active) in assay [1] (setting [8]); 74.5% (active) in assay [1] (at 50.0 µM); 29% in assay [2] (setting [7]); 98% (active) in assay [2] (setting [8]); 88.5% (active) in assay [2] (at 50.0 µM). Further, the growth inhibition in assay [3] (setting [7]) is 38%; in assay [3] (setting [8]) it was 98% (active); in assay [3] (at 50.0 µM) it was 84.5% (active); in assay [4] (setting [7]), 23%; in assay [4] (setting [8]), 43%; in assay [4] (at 50.0 µM), 13.4%. Also, the growth inhibition in assay [5] (setting [7]) is 43%; in assay [5] (setting [8]), 98% (active); in assay [5] (at 50.0 µM) it was 62.6%; in assay [6] (setting [7]), 41%; in assay [6] (setting [8]), 96% (active); in assay [6] (at 50.0 µM), 88.2% (active).
Turning to `CCOC(=O)N1C=CC(=C2C(=C3C=CN(C(=O)OCC)C=C3)C(=C3C=CN(C(=O)OCC)C=C3)C2=C2C=CN(C(=O)OCC)C=C2)C=C1`, the growth inhibition in assay [1] (setting [7]) was 55%; in assay [1] (setting [8]) it was 95% (active); in assay [1] (at 50.0 µM) it was 95.9% (active); in assay [2] (setting [7]), -4%; in assay [2] (setting [8]), 57%; in assay [2] (at 50.0 µM), 75.3% (active). Besides, the growth inhibition was -4% in assay [3] (setting [7]); 60% in assay [3] (setting [8]); 65.8% in assay [3] (at 50.0 µM); -3% in assay [4] (setting [7]); 52% in assay [4] (setting [8]); -0.55% in assay [4] (at 50.0 µM). For the same compound, the growth inhibition in assay [5] (setting [7]) was -4%; in assay [5] (setting [8]), 47%; in assay [5] (at 50.0 µM), 54.1%; in assay [6] (setting [7]), 1%; in assay [6] (setting [8]) it was 58%; in assay [6] (at 50.0 µM), 85.7% (active).
As for `C/C(=N\Nc1n[nH]c(=S)n1N)c1c(O)cc(C)oc1=O`, the growth inhibition in assay [1] (setting [7]) was -28%; in assay [1] (setting [8]), 13%; in assay [1] (at 50.0 µM) it was -23%; in assay [2] (setting [7]), 3%; in assay [2] (setting [8]) it was 12%; in assay [2] (at 50.0 µM), 12.1%. Also, the growth inhibition in assay [3] (setting [7]) was -1%; in assay [3] (setting [8]), 4%; in assay [3] (at 50.0 µM), 18.9%; in assay [4] (setting [7]), -2%; in assay [4] (setting [8]) it was 9%; in assay [4] (at 50.0 µM), -21%. In addition, the growth inhibition is 2% in assay [5] (setting [7]); 3% in assay [5] (setting [8]); 14.1% in assay [5] (at 50.0 µM); -2% in assay [6] (setting [7]); 2% in assay [6] (setting [8]); 16.5% in assay [6] (at 50.0 µM).
For the compound `Cc1cc(OCCl)ccc1[N+](=O)[O-]`, the growth inhibition was -2% in assay [1] (setting [7]); 26% in assay [1] (setting [8]); 30.4% in assay [1] (at 50.0 µM); -2% in assay [2] (setting [7]); 32% in assay [2] (setting [8]); 25.6% in assay [2] (at 50.0 µM). The growth inhibition in assay [3] (setting [7]) is -16%; in assay [3] (setting [8]), 67%; in assay [3] (at 50.0 µM) it was 39.1%; in assay [4] (setting [7]) it was -1%; in assay [4] (setting [8]) it was 55%; in assay [4] (at 50.0 µM), 15.6%. Besides, the growth inhibition in assay [5] (setting [7]) was 15%; in assay [5] (setting [8]), 58%; in assay [5] (at 50.0 µM) it was 19.9%; in assay [6] (setting [7]), 1%; in assay [6] (setting [8]), 80% (active); in assay [6] (at 50.0 µM), 74.8% (active).
